Source: PubChem (Columbia University Molecular Screening Center)
Most compounds without a hit are left out; they make up all but 1.1% or so of the library.
E-sel TNF inh: E-selectin induction blockers in HUVEC – imaging, immunofluorescence, high content, primary screen; HUVEC TNFa-induced E-selectin immunofluorescence; 120,000 compounds, 0.71% hits; inhibition, % at 2 µM;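 active = inhibition above the batch mean plus 3 SD, and confirmed as a hit on visual image review, cut at about 43% in these data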
VCAM1 TNFa inh: inhibitors of TNFa-induced VCAM1 expression, primary screen, imaging, HUVEC, TNFa stimulus, immunofluorescence; AID 802, 2007; 95,000 compounds, 0.48% hits; HUVEC TNFa-induced VCAM-1 immunofluorescence, high-content imaging; inhibition, % at 2 µM;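 active = inhibition above the batch mean plus 3 SD, with images confirmed as a hit by eye, cut at about 37% in these data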
HUVEC tox TNFa: cytotoxicity in TNFa-stimulated HUVEC, primary screen, cytotoxicity control for VCAM1 expression modulator project, imaging, Hoechst nuclei count | AID 848, 2007 | HUVEC TNFalpha-stimulated, Hoechst cell count | cell count reduction, % at 2 µM | 93,000 compounds, 0.17% hits;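 active = cell count reduction exceeding the screen mean by over 5 SD, scaled to untreated wells per plate, cut at about 78% in these data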;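 also: cells counted after 24 h of TNF alpha exposure following the 1 h pretreatment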
F-actin modifier: modifiers of F-actin cytoskeleton organization, primary screen, imaging, HUVEC, phalloidin staining, high-content imaging; 91,000 compounds, 0.18% hits; inhibition, % at 2 µM; AID 836, 2007; HUVEC TNFa F-actin phalloidin imaging;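 active = inhibition above the batch mean plus 3 SD and confirmed as a hit by visual image inspection, cut at about 30% in these data, passing the limit was not always enough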
Hits are given with their value; . = inactive; ? = inconclusive; / = no result given.

SMILES	E-sel TNF inh	VCAM1 TNFa inh	HUVEC tox TNFa	F-actin modifier
Cc1ccc(C(=O)NNC(=O)CSc2nnc(-c3ccncc3)n2C)cc1	.	.	/	.
CS(=O)(=O)N(CC(=O)Nc1ccc(CC#N)cc1)c1ccc(C23CC4CC(CC(C4)C2)C3)cc1	.	.	.	.
COC(=O)COc1ccc(=O)n(-c2ccccc2)n1	.	/	99	?
COc1cc(-c2noc(CCC(=O)Nc3cccnc3)n2)cc(OC)c1OC	62	.	.	.
CCOC(=O)C1=C(c2ccccc2)NC(=O)NC1c1ccc(O)c(OCC)c1 (configuration not stated)	.	/	/	/
O=C(Cc1ccc(-c2ccccc2)cc1)NCCN1CCOCC1	95	/	/	/
CCN(CC)CCN1C(=O)C(=O)/C(=C(/O)c2cnn(-c3ccccc3)c2C)C1c1ccc(C)o1 (configuration not stated)	.	.	.	.
O=C(NCc1ccco1)c1ccc2c(=O)n(-c3ccccc3)c(=S)[nH]c2c1	/	.	.	.
Cc1cc(C)n(-c2nc3ccccc3nc2N2CCN(C(=O)c3ccc(Cl)cc3)CC2)n1	.	92	/	.
O=C(/C=C/c1cccc([N+](=O)[O-])c1)n1cnc2ccccc21	99	/	/	/
NS(=O)(=O)c1ccc(CNC(=O)c2scc3c2CCCC3)cc1	.	/	/	/
Cn1ncc(C#N)c1/N=C/N1CCCC1	.	.	.	.
Cc1c(NC(=O)CN2CC(C)OC(C)C2)c(=O)n(-c2ccccc2)n1C (configuration not stated)	66	.	.	.
S=c1[nH]nc(-c2ccc3c(c2)OCO3)n1-c1ccccc1	.	/	/	/
CC(=O)c1cccc(NC(=O)NCc2cccnc2)c1	99.9	.	.	50.2
COc1cccc(CCc2nnc(CCC(=O)NC(C)c3c(C)nn(C)c3C)o2)c1 (configuration not stated)	.	/	/	/
C/C(N)=C(/C#N)C(=O)CSc1nc2ccccc2n1CC(C)C	.	/	/	/
O=c1ccc(Oc2nc(N3CCOCC3)nc(N3CCOCC3)n2)nn1-c1ccccc1	.	99	90	.
Cc1cccc2cc(C#N)c(SCC(=O)N3CCC(C)CC3)nc12	.	.	.	.
N#Cc1ccc(-n2c(-c3ccccc3)nnc2-c2ccccc2)cc1C#N	.	.	.	.
O=C(NCCN1CCOCC1)c1ccc(-c2ccccc2)cc1	.	.	.	.
FC(F)(F)c1cnc2c(-c3ccccc3)n[nH]c2c1	68	/	/	/
CCOC(=O)c1cnn(-c2nc3c(C)cccc3s2)c1C	.	92	90	36
Cc1cccc2cc(C#N)c(SCC(=O)N3CC(=O)Nc4ccccc43)nc12	.	94	.	.
CC(C)N1C(=O)CCC1C(=O)NCc1ccccc1Cl (configuration not stated)	.	/	/	/
SMILES	E-sel TNF inh	VCAM1 TNFa inh	HUVEC tox TNFa	F-actin modifier
Cc1cc(NC(=O)CSc2nc(-c3cccs3)cc(C(F)(F)F)n2)no1	.	53	.	.
c1ccc(NC2=NCCCCS2)cc1	54	.	.	.
COc1cc(NC(=O)Cn2ncc(Cl)c(Cl)c2=O)c(C)cc1[N+](=O)[O-]	83	/	/	/
O=C(COc1ccc([N+](=O)[O-])cc1)Nc1ccc(C(=O)NCc2cccnc2)cc1	.	.	.	.
CCc1cccc(CC)c1NC(=O)C1SC(=Nc2ccccc2C)C(c2nc3ccccc3s2)=C1N (configuration not stated)	.	59	.	.
COc1ccc(-c2noc(CCC(N)=O)n2)cc1OC	80	.	.	.
N#CC1=C(N)C(C#N)(C#N)[C@H](c2ccncc2)[C@H]2CN(C(=O)OCc3ccccc3)CC=C12	96.3	/	/	/
COc1ccc(C2C(C(=O)Nc3ccc4c(c3)OCCO4)c3ccccc3C(=O)N2C)cc1 (configuration not stated)	.	.	.	.
O=C1CCCC2=C1C(c1ccsc1)CC(=O)N2c1ccccc1 (configuration not stated)	.	.	.	.
CCOc1ccc(-n2c(SCC(=O)Nc3nccs3)nc3c(c2=O)SCC3)cc1	.	/	/	/
CCC(SCC(=O)OC)C(=O)Nc1nnc(C(C)C)s1 (configuration not stated)	67	.	.	.
COC(=O)c1[nH]c2cc(OC)ccc2c1NC(=O)CN1CCC(C(N)=O)CC1	.	/	/	/
COC(=O)c1sccc1NC(=O)COc1ccc(F)cc1Cl	.	/	/	/
Cc1ccc(CSc2nc3nc(C)cc(C)c3c(=O)[nH]2)cc1	.	/	/	/
Cc1nc2ccc(NC(=O)C3CCN(S(=O)(=O)c4cccs4)CC3)cc2s1	72	.	.	.
COc1ccc(/C(C)=N/OCC(=O)N2CC3(C)CC2CC(C)(C)C3)cc1 (configuration not stated)	94	/	/	/
CCn1c(=O)c2c(n3cnnc13)-c1ccccc1CC21CCCCC1	.	.	.	41
Cc1cccc2c(SCC(=O)NCC3CCCO3)nc(-c3ccc(F)cc3)nc12 (configuration not stated)	.	.	.	.
CCOC(=O)c1c(C)c(C(=O)NC(C)COC)c(C)n1C (configuration not stated)	.	/	/	/
O=C(NCc1cccnc1)Nc1cccc(NC(=O)NCc2cccnc2)c1	.	/	/	/
COc1cc2c(=O)n(-c3ccc(C)cc3)c(=O)n(CC(=O)c3ccc4c(c3)OCO4)c2cc1OC	.	/	/	/
O=c1[nH]nc(Sc2ncnc3sccc23)n1CCc1ccccc1	.	.	.	.
O=C(NCc1ccccc1Cl)c1ccc2nc[nH]c2c1	.	/	/	/
CCN(CC)S(=O)(=O)c1ccc(OC)c(NC(=S)Nc2cccc(C)c2C)c1	.	/	/	/
COc1cc(CC(=O)Nc2ncc(C)s2)cc(OC)c1OC	.	51	.	.
SMILES	E-sel TNF inh	VCAM1 TNFa inh	HUVEC tox TNFa	F-actin modifier
Cc1oc2c(c1C(=O)Nc1ccc(C(=O)O)cc1)CCCC2	.	.	.	/
COC(=O)c1[nH]c2cc(OC)ccc2c1NC(=O)CN1CCC(C(N)=O)(N2CCCCC2)CC1	.	50	.	55
COc1ccccc1NC(=S)N(Cc1ccco1)Cc1cc2cccc(C)c2[nH]c1=O	61	/	/	/
COc1ccc2nc(NC(=O)CSC3=NCCS3)sc2c1	100	.	.	.
O=[N+]([O-])c1ccc(/C=N/n2c(COc3ccccc3)n[nH]c2=S)cc1	.	43	.	.
COc1ccccc1NC(=O)CSc1nnc(-c2ccc(NC(C)=O)cc2)n1C	67	.	.	.
Cn1c(NCc2c[nH]c3ccccc23)nc2ccccc21	.	58	.	/
CCOc1ccc(N2CC(C(=O)NCCCN3CCOCC3)CC2=O)cc1 (configuration not stated)	50	.	.	.
Cc1cc(C)c2c(CC(=O)Nc3nccs3)coc2c1	.	.	.	.
CCOC(=O)c1c(C)c(C(=O)O)n(C)c1C	/	.	.	76
O=C(Nc1ccc(Cl)cc1)c1cc2nc(-c3ccco3)cc(C(F)(F)F)n2n1	78	.	.	.
O=C(Nc1nccs1)c1nc(-c2ccccc2)n(-c2ccccc2)n1	43	.	.	.
COc1ccc(C(=O)/C=C/c2ccc(F)cc2)c(OC(=O)c2ccc([N+](=O)[O-])cc2)c1	70	.	.	.
CCNc1nc(NCC)n2c(SCc3nc4ccccc4c(=O)[nH]3)nnc2n1	.	.	.	.
COc1cc(-c2nnc3n2N=C(c2ccccc2)CS3)cc(OC)c1OC	.	54	.	.
